The campaign covered roughly 39,000 compounds. About 1,500 (3.8%) were called active. The sample holds actives, similar compounds and a random draw of the others, so the mix is not that of the screen.

This test has as its system HSkMC (human skeletal muscle cells). In words: cytotoxicity call (relative viability < 0.9). Particulars: 10 µM.
For `Cc1noc(C)c1NC(=O)Nc1ccc2c(c1)C(=O)N([C@H](C)CO)C[C@H](C)[C@H](CN(C)C(=O)Cc1ccccc1)OCCCC[C@@H](C)O2`, the cytotoxicity call is “inactive”.
The result for `Cc1noc(C)c1NC(=O)N(C)C[C@H]1OCCCC[C@H](C)Oc2ccc(NS(=O)(=O)c3ccc(F)cc3)cc2C(=O)N([C@@H](C)CO)C[C@H]1C` reads “inactive”.
The same measure for `O=C1CN(S(=O)(=O)Cc2ccccc2)C[C@@H]2[C@@H](c3ccc(C#Cc4cccc(F)c4)cc3)[C@@H](CO)N12`: “active”; for `C[C@@H]1CN([C@@H](C)CO)C(=O)c2cccc(NS(=O)(=O)c3cn(C)cn3)c2O[C@@H]1CN(C)S(=O)(=O)c1ccc(Cl)cc1`: “inactive”; for `C[C@@H]1CN([C@H](C)CO)C(=O)Cc2cc(NC(=O)Nc3ccc(C(F)(F)F)cc3)ccc2O[C@@H]1CN(C)Cc1ccc(-c2ccccc2)cc1`: “active”.
The same measure for `Cc1ccc(S(=O)(=O)Nc2ccc3c(c2)CC(=O)N([C@H](C)CO)C[C@@H](C)[C@@H](CN(C)Cc2ccc(-c4ccccc4)cc2)O3)cc1`: “active”.
Turning to `C[C@H]1CN([C@@H](C)CO)C(=O)c2cc(NS(=O)(=O)c3ccc(Cl)cc3)ccc2O[C@@H]1CN(C)Cc1ccc(-c2ccccc2)cc1`, the cytotoxicity call is “inactive”.
The same measure for `C[C@H](CO)N1C[C@H](C)[C@@H](CN(C)Cc2ccc(C(F)(F)F)cc2)OCCCC[C@H](C)Oc2ccc(NC(=O)Cc3ccccc3)cc2C1=O`: “active”; for `Cc1noc(C)c1S(=O)(=O)N(C)C[C@H]1OCCCC[C@H](C)Oc2ccc(NC(=O)Nc3ccccc3)cc2C(=O)N([C@H](C)CO)C[C@H]1C`: “inactive”; for `C[C@@H]1CCCCO[C@@H](CN(C)Cc2ccc(Cl)c(Cl)c2)[C@H](C)CN([C@@H](C)CO)C(=O)c2cc(NC(=O)Nc3ccc4c(c3)OCO4)ccc2O1`: “inactive”.
For `CC(C)NC(=O)Nc1ccc2c(c1)CC(=O)N([C@@H](C)CO)C[C@H](C)[C@H](CN(C)C(=O)NC1CCCCC1)O2`, the cytotoxicity call is “inactive”.
The result for `C=CCC[C@H](Cc1ccc(F)cc1)C(=O)OC[C@H](Cc1c[nH]c2ccccc12)NC(=O)[C@H](CC=C)CC(=O)N[C@@H](CO)Cc1ccccc1` reads “inactive”; that for `C[C@@H]1CN([C@H](C)CO)C(=O)c2cc(NC(=O)c3ccncc3)ccc2O[C@@H](C)CCCCO[C@@H]1CN(C)C(=O)Nc1cccc2ccccc12`, “inactive”.
The result for `CC(C)NC(=O)Nc1ccc2c(c1)C(=O)N([C@H](C)CO)C[C@@H](C)[C@H](CN(C)S(C)(=O)=O)OCCCC[C@@H](C)O2` reads “inactive”; that for `C[C@H]1CN([C@@H](C)CO)C(=O)c2cc(NS(=O)(=O)c3ccc(Cl)cc3)ccc2O[C@@H]1CN(C)Cc1ccc(Cl)c(Cl)c1`, “active”.
The same measure for `COc1cccc(C#Cc2ccc([C@@H]3[C@H](CO)N4C(=O)CN(S(=O)(=O)c5ccccc5C)C[C@@H]34)cc2)c1`: “inactive”; for `C[C@@H]1CN([C@@H](C)CO)C(=O)c2ccccc2-c2ccccc2CO[C@H]1CN(C)C(=O)N[C@H](C)c1ccccc1`: “inactive”; for `Cc1ccc(S(=O)(=O)N(C)C[C@@H]2Oc3ncc(C#CC4(O)CCCC4)cc3C(=O)N([C@@H](C)CO)C[C@@H]2C)cc1`: “inactive”.

Values taken from the antibiotic and cytotoxicity screens of Wong et al. (2023).
